Reference: PubChem BioAssay (NCATS)
Records with an inconclusive call do not appear. Calls of active or inactive are those of the source. Calls follow the shape of the dose curve; as a rule, active = well fitted curve in the direction sought with a large enough effect; inconclusive = small, poorly fitted or top-dose-only effect, or another doubt; inactive = no such curve, though single readings can be large; an effect the other way counts as inactive or inconclusive.

Tests used:
[1] = Primary qHTS for inhibitors of nuclear receptor binding SET domain protein 2 (NSD2) in an RCH-ACV wild type WT cells (2C) (AID 1645877); also: nearly all actives have a fitted effect of over 70% in size; also: potency is read from the fitted curve at half-maximal effect; as to activity change, negative = cell killing: % is scaled to controls: 0 for no effect and ±100 for the full control effect
[2] = target: Glutathione peroxidase 1 (Homo sapiens) (UniProt P07203); experiment: Primary qHTS Assay for Inhibitors of Recombinant Selenoprotein Glutathione Peroxidase 1 (GPX1) (AID 1845191); also: nearly all actives have a fitted effect of over 65% in size; as to activity, negative = inhibition: % is scaled to controls: 0 for no effect and ±100 for the full control effect
How it was run: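 10 nM GPX1 + cpd, 30 min RT; start w/ 1 mM GSH, 0.5 mM cumene hydroperoxide, 0.5 mM NADPH, 100 nM GR, 0.01% BSA; buffer 50 mM Tris-HCl pH 7.5, 2 mM EDTA, 150 mM NaCl; Fl 340/450, 0 & 15 min.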

[3] = target: Phospholipid hydroperoxide glutathione peroxidase GPX4 (Homo sapiens) (UniProt P36969); experiment: Primary qHTS Assay for Inhibitors of Recombinant Selenoprotein Glutathione Peroxidase 4 (GPX4) (AID 1845192); also: nearly all actives have a fitted effect of over 65% in size; as to activity change, negative = inhibition: series mostly up to about 50 µM; % is scaled to controls: 0 for no effect and ±100 for the full control effect
How it was run: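 NADPH consumption, followed by fluorescence at 340/450 nm between 0 and 15 min, reports GPX4 activity via coupled glutathione reductase (100 nM). Enzyme 200 nM was pre-exposed to compound 30 min; 0.5 mM cumene hydroperoxide and 1 mM GSH served as substrates.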

[4] = target: Luciferin 4-monooxygenase (Photinus pyralis) (UniProt P08659); experiment: Primary firefly luciferase (FLuc) qHTS assay for identification of artifact compounds. (AID 1845220); also: nearly all actives have a fitted effect of over 60% in size; also: potency is read from the fitted curve at half-maximal effect;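 as to activity change, negative = inhibition: series mostly up to about 54 µM; plate controls were DMSO vehicle for no effect and no enzyme for full effect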
How it was run: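 FLuc 10 nM; luciferin 10 uM; ATP 10 uM; Tris-acetate pH 7.6, Mg-acetate 10 mM; 15 min RT preincubation; 5 min reaction; luminescence.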

[5] = Primary fluorescence-based thiol-reactive (MSTI) qHTS assay for identification of artifact compounds. (AID 1845221); also: nearly all actives have a fitted effect of over 65% in size; also: potency is read from the fitted curve at half-maximal effect;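 as to activity change, negative = thiol reactive: series mostly up to about 54 µM; thiol-reactive compounds lower the probe fluorescence signal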
How it was run: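 MSTI probe at 4 uM final in 2% DMSO/PBS pH 7.4; compounds, 1 h at room temperature in dark. Fluorescence Ex/Em 525/598 nm, normalised to Acetyl-MSTI and MSTI, fitted to 4-parameter Hill.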

[6] = system: Nanoluciferase (engineered Oplophorus gracilirostris luciferase); experiment: Primary Nanoluciferase (NLuc) qHTS assay for identification of artifact compounds. (AID 1845222);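 also: NLuc secreted into diluted conditioned medium of S16 cells; series mostly up to about 54 µM; 0% = DMSO and -100% = no enzyme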
How it was run: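 NLuc from S16 cell medium (1:55) plus test compounds, 15 min, room temperature. Luminescence after Nano-Glo (1:100) addition, 5 min.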

[7] = Primary redox qHTS assay for identification of artifact compounds. (AID 1845223);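 also: 0% = DMSO and 100% = reference compound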
How it was run: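 Amplex Red (25 uM) and HRP (250 mU/mL) in HBSS, with compounds for 15 min, then 250 uM DTT for 30 min, room temperature, dark. Fluorescence 525/598 nm read; normalized to DMSO and 10 uM DA3003; Hill fit.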

Sequence of Glutathione peroxidase 1 (Homo sapiens) (P07203 whole entry, looked up): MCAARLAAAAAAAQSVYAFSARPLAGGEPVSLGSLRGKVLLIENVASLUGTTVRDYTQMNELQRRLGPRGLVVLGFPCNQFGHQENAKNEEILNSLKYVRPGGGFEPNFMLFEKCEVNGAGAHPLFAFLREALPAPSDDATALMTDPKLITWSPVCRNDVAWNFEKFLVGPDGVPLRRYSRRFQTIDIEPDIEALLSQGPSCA
Sequence of Phospholipid hydroperoxide glutathione peroxidase GPX4 (Homo sapiens) (P36969 whole entry, looked up): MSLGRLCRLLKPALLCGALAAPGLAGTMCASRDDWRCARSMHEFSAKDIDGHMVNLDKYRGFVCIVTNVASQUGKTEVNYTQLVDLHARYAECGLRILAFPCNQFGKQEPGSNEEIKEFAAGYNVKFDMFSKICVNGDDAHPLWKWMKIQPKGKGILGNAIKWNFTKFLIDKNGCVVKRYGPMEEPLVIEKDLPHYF

Cc1[nH]nc(C(F)(F)F)c1Cc1sc2c(c1C(=O)N1C[C@](C)(O)CO1)c(=O)n(C)c(=O)n2C(C)C
inactive: Potency [1] | Potency [2] | Potency [3] | Potency [4] | Potency [5] | Potency [6] | Potency [7]

COC(=O)C1=COC(O[C@@H]2O[C@H](CO)[C@@H](O)[C@H](O)[C@H]2O)[C@H]2[C@@H]1[C@H](OC(=O)CCc1ccc(O)cc1)C[C@]2(C)O (stereo not given in full)
inactive: Potency [1] | Potency [2] | Potency [3] | Potency [4] | Potency [5] | Potency [6] | Potency [7]

CC1CCC2(C(=O)O)CCC3(C)C(=CCC4C5(C)CCC(O)C(C)(CO)C5CCC43C)C2C1(C)O (stereo not given)
inactive: Potency [1] | Potency [2] | Potency [3] | Potency [4] | Potency [5] | Potency [6] | Potency [7]

O=C(CN1C(=O)C2(CCCC2)NCC1c1cc(F)cc(F)c1)Nc1ccc2c(c1)CC1(C2)C(=O)Nc2ncccc21 (stereo not given)
inactive: Potency [1] | Potency [2] | Potency [3] | Potency [4] | Potency [5] | Potency [6] | Potency [7]

C[C@@H]1C(=O)O[C@H](C)[C@H]1CC(=O)[C@](C)(O)[C@H]1CC[C@@]2(O)C3=CC(=O)[C@@H]4C[C@@H](O)[C@@H](O)C[C@]4(C)C3CC[C@]12C (stereo not given in full)
inactive: Potency [1] | Potency [2] | Potency [3] | Potency [4] | Potency [5] | Potency [6] | Potency [7]

CN1CCC(Nc2nc(Nc3ccc(Oc4ccccc4)cc3)c3c(=O)[nH]cc(Br)c3n2)CC1
active: Potency [1] 916 nM
inactive: Potency [2] | Potency [3] | Potency [4] | Potency [5] | Potency [6] | Potency [7]

CC12CCC(C(OC3OC(COC4OCC(O)(CO)C4O)C(O)C(O)C3O)C1)C(C)(C)O2 (stereo not given)
inactive: Potency [1] | Potency [2] | Potency [3] | Potency [4] | Potency [5] | Potency [6] | Potency [7]

O=C1NC(Cc2c[nH]c3ccccc23)C(=O)NC1Cc1cnc[nH]1 (stereo not given)
inactive: Potency [1] | Potency [2] | Potency [3] | Potency [4] | Potency [5] | Potency [6] | Potency [7]

C[C@H]1CC[C@@]2(OC1)O[C@H]1CC3C4CC[C@H]5C[C@@H](O)[C@H](O)C[C@]5(C)C4=CC(=O)[C@]3(C)[C@H]1[C@@H]2C (stereo not given in full)
inactive: Potency [1] | Potency [2] | Potency [3] | Potency [4] | Potency [5] | Potency [6] | Potency [7]

COc1ccc(C(=O)Nc2ncc(-c3ccc(C(=O)O)cc3)s2)cc1
active: Potency [1] 1840 nM | Potency [4] 2.69 µM
inactive: Potency [2] | Potency [3] | Potency [5] | Potency [6] | Potency [7]

O=C(O)/C=C/c1cc2c(cc1O[C@@H]1O[C@H](CO)[C@@H](O)[C@H](O)[C@H]1O)OCO2
inactive: Potency [1] | Potency [2] | Potency [3] | Potency [4] | Potency [5] | Potency [6] | Potency [7]

COC(=O)c1cc(OC)c(O[C@@H]2O[C@@H](C)[C@H](O)[C@@H](O)[C@H]2O)c(OC)c1
inactive: Potency [1] | Potency [2] | Potency [3] | Potency [4] | Potency [5] | Potency [6] | Potency [7]

CC(=O)N[C@@H](C(=O)O[C@H]1CCC(C)(C)[C@@H]2CCC3=C(COC3=O)[C@@]12C)C(C)C
inactive: Potency [1] | Potency [2] | Potency [3] | Potency [4] | Potency [5] | Potency [6] | Potency [7]

CC1=C(C(=O)O)/C(=C\CO[C@@H]2O[C@H](CO)[C@@H](O)[C@H](O)[C@H]2O)C(OC(=O)/C=C\c2ccc(O)cc2)C1 (stereo not given in full)
active: Potency [5] 4.62 µM
inactive: Potency [1] | Potency [2] | Potency [3] | Potency [4] | Potency [6] | Potency [7]

O=C(O)CC(=O)OC[C@H]1O[C@@H](Oc2ccc3c(c2)OC[C@H]2c4cc5c(cc4O[C@@H]32)OCO5)[C@H](O)[C@@H](O)[C@@H]1O
inactive: Potency [1] | Potency [2] | Potency [3] | Potency [4] | Potency [5] | Potency [6] | Potency [7]

Cc1cccc2c1NC(=O)C2(c1ccc(O)cc1)c1ccc(O)cc1
inactive: Potency [2] | Potency [3] | Potency [4] | Potency [5] | Potency [6] | Potency [7]
active: Potency [1] 8170 nM

CC(=O)N[C@H]1[C@H](O[C@H]2CC[C@@]3(C)C(CC[C@]4(C)C3CC=C3[C@@H]5CC(C)(C)CC[C@]5(C(=O)OC5OCC(O)C(O)C5O)CC[C@]34C)C2(C)C)O[C@H](COC2OC(C)C(O)C(OC3OC(C)C(O)C(O)C3O)C2O)[C@@H](O)[C@@H]1O (stereo not given in full)
inactive: activity change, negative = cell killing [1] 1.82% [at 9.23 µM] | Potency [2] | Potency [3] | outcome [4] inactive [at 11.6 µM] | activity change, negative = thiol reactive [5] 127% [at 11.5 µM] | activity, negative = inhibition [6] 4.87% [at 11.6 µM] | redox activity (% of DA3003) [7] 3.21% [at 11.5 µM]

CC(=O)O[C@@H]1[C@@H](O)[C@H](C)O[C@@H](O[C@H]2[C@@H]3C=CO[C@@H](O[C@@H]4O[C@H](CO)[C@@H](O)[C@H](O)[C@H]4O)[C@@H]3[C@@]3(CO)O[C@@H]23)[C@@H]1OC(=O)/C=C/c1ccccc1
inactive: Potency [1] | Potency [2] | Potency [3] | Potency [4] | Potency [5] | Potency [6] | Potency [7]

CC(C)=CCC[C@](C)(O[C@@H]1O[C@H](CO)[C@@H](O)[C@H](O)[C@H]1O)[C@H]1CC[C@]2(C)[C@@H]1[C@H](O)CC1[C@@]3(C)CC[C@H](O)C(C)(C)C3[C@@H](O[C@@H]3O[C@H](CO)[C@@H](O)[C@H](O)[C@H]3O[C@@H]3OC[C@@H](O)[C@H](O)[C@H]3O)C[C@]12C (stereo not given in full)
inactive: activity change, negative = cell killing [1] -29.2% [at 9.23 µM] | Potency [2] | Potency [3] | activity change, negative = inhibition [4] -4.76% [at 11.6 µM] | activity change, negative = thiol reactive [5] 136% [at 11.5 µM] | activity, negative = inhibition [6] -0.941% [at 11.6 µM] | redox activity (% of DA3003) [7] 12.7% [at 11.5 µM]

CCCC(=O)O[C@@H]1[C@@H]2[C@@H](OC(C)=O)[C@]3(C)C(=O)[C@H]4[C@@H](OC(C)=O)C(C)(C)C[C@H]4[C@]3(C)C(=O)[C@@]2(OC(C)=O)C[C@@H]1C
inactive: Potency [1] | Potency [2] | Potency [3] | Potency [4] | Potency [5] | Potency [6] | Potency [7]

CC(C)c1nnc(-c2ccc(-c3ccccc3)nc2)n1-c1cccc2nonc12
inactive: Potency [1] | Potency [2] | Potency [3] | Potency [4] | Potency [5] | Potency [6] | Potency [7]

COc1ccc(N(C)c2nc(C)nc3ccccc23)cc1
active: Potency [1] 11.8 nM
inactive: Potency [2] | Potency [3] | Potency [4] | Potency [5] | Potency [6] | Potency [7]

CCC(=O)O[C@H]1C(C)(C)[C@H]([C@@H](O)C(=O)OC)[C@]2(C)C(=O)[C@@]1(O)[C@H]1O[C@]13C1CC(=O)O[C@@H](c4ccoc4)[C@]1(C)CCC32 (stereo not given in full)
inactive: Potency [1] | Potency [2] | Potency [3] | Potency [4] | Potency [5] | Potency [6] | Potency [7]

C[C@@H]1O[C@@H](O[C@H]2[C@H](O[C@H]3[C@H](O)[C@@H](C(=O)O)O[C@@H](O[C@H]4CC[C@@]5(C)C(CC[C@]6(C)C5CC[C@]57OC[C@@]8(CCC(C)(C)CC85)[C@H](O)C[C@]76C)C4(C)C)[C@@H]3O[C@@H]3O[C@H](CO)[C@@H](O[C@@H]4OC[C@@H](O)[C@H](O)[C@H]4O)[C@H](O)[C@H]3O)O[C@H](CO)[C@H](O)[C@@H]2O)[C@H](O)[C@H](O)[C@H]1O (stereo not given in full)
inactive: activity change, negative = cell killing [1] -1.94% [at 9.23 µM] | outcome [2] inactive [at 9.52 µM] | outcome [3] inactive [at 9.73 µM] | activity change, negative = inhibition [4] 0.267% [at 11.6 µM] | activity change, negative = thiol reactive [5] 330% [at 11.5 µM] | activity, negative = inhibition [6] 0% [at 11.6 µM] | redox activity (% of DA3003) [7] 15% [at 11.5 µM]

COC(=O)C1=CO[C@@H](O[C@@H]2O[C@H](CO)[C@@H](O)[C@H](O)[C@H]2O)[C@@H]2[C@@](C)(O)[C@@H](OC(=O)/C=C/c3ccc(O)cc3)C[C@]12O
active: Potency [5] 3.27 µM
inactive: Potency [1] | Potency [2] | Potency [3] | Potency [4] | Potency [6] | Potency [7]
